The campaign covered roughly 400,000 compounds. About 2,100 (0.53%) were called active. Roughly 14% stayed inconclusive and do not appear here. No rule for the calls is given here. Many of the other results were omitted from the sample, so actives are more common in it than they were.

Chain of Ataxin-2 (Homo sapiens) (Q99700 whole entry): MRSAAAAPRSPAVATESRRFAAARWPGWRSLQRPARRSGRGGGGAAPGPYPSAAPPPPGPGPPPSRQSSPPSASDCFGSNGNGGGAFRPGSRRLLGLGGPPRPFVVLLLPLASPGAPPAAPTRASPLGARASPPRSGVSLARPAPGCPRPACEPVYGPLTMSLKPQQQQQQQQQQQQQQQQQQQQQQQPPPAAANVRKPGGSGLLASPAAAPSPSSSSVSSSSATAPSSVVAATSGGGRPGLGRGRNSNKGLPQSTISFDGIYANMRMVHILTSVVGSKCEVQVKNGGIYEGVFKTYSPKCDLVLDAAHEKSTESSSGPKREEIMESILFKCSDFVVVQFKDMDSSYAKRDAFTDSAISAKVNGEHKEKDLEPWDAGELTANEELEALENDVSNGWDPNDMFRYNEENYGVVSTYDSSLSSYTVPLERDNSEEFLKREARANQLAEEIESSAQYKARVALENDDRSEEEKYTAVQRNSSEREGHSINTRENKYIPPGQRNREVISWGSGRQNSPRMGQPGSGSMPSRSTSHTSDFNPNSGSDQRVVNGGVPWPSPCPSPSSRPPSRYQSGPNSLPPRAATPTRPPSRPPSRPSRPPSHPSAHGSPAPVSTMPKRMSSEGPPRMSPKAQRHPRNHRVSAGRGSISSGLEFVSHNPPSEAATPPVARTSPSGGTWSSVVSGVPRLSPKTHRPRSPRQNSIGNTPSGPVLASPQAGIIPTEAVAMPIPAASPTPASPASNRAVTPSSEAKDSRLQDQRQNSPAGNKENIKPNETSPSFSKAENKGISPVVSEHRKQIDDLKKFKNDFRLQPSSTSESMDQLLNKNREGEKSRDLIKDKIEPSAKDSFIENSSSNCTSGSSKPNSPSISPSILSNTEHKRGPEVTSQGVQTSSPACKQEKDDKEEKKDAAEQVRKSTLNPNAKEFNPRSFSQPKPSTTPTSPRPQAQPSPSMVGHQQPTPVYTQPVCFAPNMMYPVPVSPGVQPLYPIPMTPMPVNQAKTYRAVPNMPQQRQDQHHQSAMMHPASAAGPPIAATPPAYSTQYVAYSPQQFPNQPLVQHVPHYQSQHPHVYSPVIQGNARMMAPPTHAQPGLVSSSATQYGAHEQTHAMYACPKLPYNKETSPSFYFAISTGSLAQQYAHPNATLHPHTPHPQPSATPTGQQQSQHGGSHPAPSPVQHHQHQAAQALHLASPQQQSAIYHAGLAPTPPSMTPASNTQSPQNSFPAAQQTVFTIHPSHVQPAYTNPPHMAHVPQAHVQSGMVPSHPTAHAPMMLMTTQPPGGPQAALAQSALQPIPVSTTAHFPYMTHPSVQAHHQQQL

The assay addresses Ataxin-2 (Homo sapiens) (UniProt Q99700). As to the kind of experiment: qHTS for Inhibitors of ATXN expression. It is filed as functional.
Consider `CCN(CC)c1ccc2cc(-c3nc4ccccc4[nH]3)c(=O)oc2c1`, for which the Potency entry was “inactive”.
The same measure for `CCOC(=O)C1=C(CN2CCN(c3ccc(OC)cc3)CC2)NC(=O)NC1c1ccc(Cl)cc1` (centres undefined): 39.8 µM (active).
Regarding `COCC(C)NC(=O)c1cc(-c2ccc(O)cc2)on1` (centres undefined), the Potency entry was “inactive”.
The same measure for `Cc1cc(C)cc(NC(=O)C2CCCN(C(=O)c3cnn(-c4ccccc4)c3-n3cccc3)C2)c1` (centres undefined): 20 µM (active).
The same measure for `CCOc1ccc(C2C=C(c3ccc(C)cc3)Nc3nnnn32)cc1` (centres undefined): “inactive”.
The same measure for `COc1ccc(-n2nc3c(N4CCCC(C(=O)NCc5cccc(F)c5)C4)nnc(C)c3c2C)cc1` (centres undefined): 20 µM (active); for `Oc1ccc(-c2onc3ccc(Cl)cc23)cc1`: “inactive”.
As for `O=C1c2ccccc2C(=O)c2[nH]c(O)nc21`, the Potency is 25.1 µM (active).
The same measure for `Cc1nc2c(OCc3ccc(OC(F)F)cc3)cccn2c1N(C)C(=O)CCC1CCCC1`: 39.8 µM (active); for `COc1ccccc1NC(=O)c1c(C)nn(-c2ccccc2)c1Cl`: “inactive”.
To `O=C(CCCCCn1c(=S)[nH]c2ccc(N3CCOCC3)cc2c1=O)NCc1ccccc1Cl` belongs “inactive”; to `COC(=O)c1ccc(/C=N/Nc2nc(C)c(C)s2)cc1`, “inactive”; to `CCN(CCCNC(=O)c1cc(Nc2ccc(OC)cc2)nc2ccccc12)c1cccc(C)c1`, “inactive”.
As to `Cc1ccc(-c2nc(NCc3ccco3)n(S(C)(=O)=O)n2)cc1`, the Potency entry was “inactive”.
Turning to `CCCCN(C(=O)CSc1nnc2ccccn12)c1c(N)n(Cc2ccccc2)c(=O)[nH]c1=O`, the Potency result was “inactive”.
To `CCOC(=O)c1ccc(Nc2cnc3ccccc3n2)cc1` belongs “inactive”; to `O=C(Nc1cccc(-c2nc3ncccc3o2)c1)c1sc2ccccc2c1Cl`, 17.8 µM (active).
`CCCn1nc(NC(=O)c2cccs2)c2cc3cc(C)ccc3nc21`: the Potency result was “inactive”.
To `OCCN(CCO)c1nc(N2CCCCC2)c2nc(N(CCO)CCO)nc(N3CCCCC3)c2n1` belongs “inactive”; to `CSCCC1NC(=O)N(CC(=O)Nc2ccc(Br)cc2Br)C1=O` (centres undefined), “inactive”; to `O=C(NC(CC(=O)N1CCN(c2ccccc2)CC1)c1ccccc1)c1ccccc1` (centres undefined), “inactive”.
The same measure for `Cc1cc2sc3ccccc3c(=O)c2c(C)c1O`: “inactive”.
The same measure for `Cc1cc(=O)oc2cc(NS(=O)(=O)c3ccccc3)ccc12`: “inactive”; for `Cc1ccc(OCCCCN2CCCCC2)cc1`: “inactive”.
Consider `Cc1ccc(C(C)NC(=O)C2CCCC2)c(C)c1` (centres undefined), for which the Potency entry is “inactive”.
To `COc1cccc2sc3cc(NCCCN4CCOCC4)ccc3c(=O)c12` belongs “inactive”; to `CN(Cc1ccsc1)C(=O)CCc1nnc(CCCc2ccccc2)o1`, “inactive”.
As for `COc1ccc(-c2c(C)c3ccc(O)cc3oc2=O)cc1OC`, the Potency entry was “inactive”.
To `NC(Cc1ccc(F)cc1)c1csc(Nc2ccc(C(=O)c3ccccc3)cc2)n1` (centres undefined) belongs 39.8 µM (active); to `Cc1cc(/C=C(\C#N)C(=O)Nc2ccccc2F)c(C)[nH]1`, “inactive”.
To `CN1CCC(N(C)C(=O)c2sc3cc(F)ccc3c2Cl)CC1` belongs “inactive”; to `Clc1ncccc1OCc1ccccc1`, “inactive”; to `COc1ccccc1Sc1ccccc1/C=N/NC(N)=O`, 39.8 µM (active).
Consider `Cc1ccc2nc(N(CCCN(C)C)C(=O)c3ccc4c(c3)CCCC4)sc2c1`, for which the Potency was 39.8 µM (active).
To `COc1ccccc1C1=NC(c2ccccc2)CN1c1ccccc1` (centres undefined) belongs “inactive”; to `CCOc1ccc(CC(=O)Nc2c(C(=O)c3ccccc3)oc3ccc(Cl)cc23)cc1OCC`, “inactive”; to `Nc1cc(C(F)(F)F)cc([N+](=O)[O-])c1N`, “inactive”.
In the case of `N#Cc1c2ccc(O)cc2n2ccccc12`, the Potency result is “inactive”.
To `Cc1ccccc1N=C(S)NNC(=O)c1cccc(Br)c1` belongs “inactive”; to `CCOC(=O)Cc1c(C)c2ccc(N(CC)CC)cc2oc1=O`, “inactive”; to `CCc1cc(=O)oc2cc(C)cc(O)c12`, “inactive”.
Regarding `O=C(O)/C=C/c1cn(-c2ccccc2)nc1-c1cccs1`, the Potency result was “inactive”.
The same measure for `Cc1ccc(C(=O)Nc2nc3n(n2)C(c2ccccc2)C=C(c2ccccc2)N3)cc1` (centres undefined): “inactive”; for `Cc1oc2ccc(O)c(CN3CCCC3)c2c1C(=O)Nc1ccc(C(C)C)cc1`: 15.8 µM (active); for `N=c1c(C(=O)NC2CCCC2)cc2c(=O)n3ccccc3nc2n1C1CCCCC1`: “inactive”.
To `NC(=O)c1nc(-c2ccccc2)c(-c2ccccc2)nc1O` belongs “inactive”; to `COc1ccc(CNC(=O)C(=O)NCC2OCCN2S(=O)(=O)c2cccs2)cc1` (centres undefined), “inactive”; to `N#CC(=C(O)COC(=O)CCC1CCCCC1)c1nc2ccccc2[nH]1`, 39.8 µM (active).
The same measure for `CC(C)Cc1cc(C(=O)N2CCC(N3CCC(C(=O)N4CCCC4)CC3)CC2)[nH]n1`: “inactive”; for `CC(=O)N1CCSc2ccc(S(=O)(=O)N3CCC(C)CC3)cc21`: “inactive”.
With `CC(C)OCCCn1c(NN)nc2ccccc2c1=O`, the Potency result is “inactive”.
The same measure for `Cc1cc(C)c2c(N)c(C(=O)Nc3nccs3)sc2n1`: “inactive”; for `COC(=O)[C@]12CCCCC=C1N(Cc1ccc(Cl)cc1Cl)C(=O)[C@H](CC(=O)NCc1ccc(OC)c(OC)c1)C2`: 25.1 µM (active); for `COc1ccc(NC(=O)c2ccc(NC(=O)CCS(=O)(=O)c3cccs3)cc2)cc1Cl`: 39.8 µM (active).
To `CN(C)S(=O)(=O)c1ccc(-c2csc(N/N=C/c3ccc(O)cc3)n2)cc1` belongs 20 µM (active); to `Cc1ccc(Cn2c(C(=O)O)c(CNCc3ccc(OC(C)C)cc3)c3ccc(C)cc32)cc1`, 35.5 µM (active).
Consider `Cc1cc(C)c(C(=O)CSc2nc(C)cc(C)c2C(N)=O)c(C)c1`, for which the Potency entry was “inactive”.
To `CN(C)c1ccc(/C=c2\c3cc([N+](=O)[O-])ccc3n3c2cc(-c2ccccc2)[n+]3C)cc1` belongs 31.6 µM (active); to `FC(F)(F)c1cnc(C(c2ccccn2)c2nc[nH]n2)c(Cl)c1` (centres undefined), “inactive”; to `Cc1nc(N)c(Br)c(C)c1Br`, “inactive”.
The same measure for `C=CCC[C@H](Cc1ccc(F)cc1)C(=O)OC[C@H](Cc1c[nH]c2ccccc12)NC(=O)[C@@H](CC=C)CC(=O)NCCO`: 28.2 µM (active); for `CCCCC(=O)N/N=C/c1ccc(-c2ccc([N+](=O)[O-])cc2)o1`: “inactive”; for `CCOc1cc(CNc2ccc(O)cc2)cc(Br)c1OCc1ccccc1`: 20 µM (active).
To `CCCCn1nc(NC(=O)CC)c2cc3cc(OC)ccc3nc21` belongs “inactive”.

(Values after ChEMBL document CHEMBL1201862, “PubChem BioAssay data set” (2004).)
